Sampled rows, rich in hits. Any-hit rate of the full collection: about 4%.
RecA splice inh: Mtb RecA intein splicing inhibition. cell-free RecA intein splicing, fluorescence. inhibition, % (no concentration beside the values). 290,000 compounds, 0.75% hits. AID 2221; in the data active means inhibition above about 30%; inconclusive means no clear call, values can overlap the other calls;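 further: 0% = vehicle wells and 100% = reference inhibitor control wells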
Mtb bLac sens: beta-lactam sensitization of Mtb H37Rv; 330,000 compounds, 0.27% hits; M. tuberculosis H37Rv growth with meropenem, percent inhibition; inhibition, % at 25 µM; AID 434955; call rule not given here;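 further: growth measured after seven days incubation then overnight dye step; 0% = bacteria only wells and 100% = bacteria with antibiotic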
GDH-TPI inh: GDH-TPI coupled enzyme inhibition counter-screen; GDH-TPI coupled enzyme counterscreen, NADH absorbance; inhibition, % at 4.8 µM; 360,000 compounds, 1.2% hits; AID 588335; in the data active means inhibition above about 30%;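 further: 0% = DMSO wells and 100% = wells lacking the enzyme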
Rv3671c protease: Rv3671c (M. tuberculosis) protease inhibition; inhibition, % at 5.96 µM; 320,000 compounds, 0.048% hits; AID 2606; in the data active means inhibition above about 38%;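 further: extracellular domain of Rv3671c used as enzyme; 0% = enzyme with DMSO and 100% = no enzyme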
Target sequence (P9WHR9 whole entry, looked up, the tested form may be a part): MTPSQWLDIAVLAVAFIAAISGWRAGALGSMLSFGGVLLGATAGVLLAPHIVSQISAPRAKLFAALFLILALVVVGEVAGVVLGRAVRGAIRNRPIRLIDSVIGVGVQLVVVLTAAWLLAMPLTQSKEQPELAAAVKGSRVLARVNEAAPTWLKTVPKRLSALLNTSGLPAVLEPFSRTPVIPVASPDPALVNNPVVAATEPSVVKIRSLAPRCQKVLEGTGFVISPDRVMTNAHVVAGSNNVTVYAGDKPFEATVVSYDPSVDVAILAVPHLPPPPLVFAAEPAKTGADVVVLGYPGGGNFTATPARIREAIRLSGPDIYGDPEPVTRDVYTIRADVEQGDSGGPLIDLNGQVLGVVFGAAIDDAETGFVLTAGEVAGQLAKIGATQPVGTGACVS
UGM FP inh: inhibitors of M. tuberculosis UDP-galactopyranose mutase; P9WIQ1; purified UGM, fluorescence polarization probe displacement; inhibition, % at 10 µM; 320,000 compounds, 0.06% hits; AID 504406; in the data active means inhibition above about 10%, passing the limit was not always enough; inconclusive means no clear call, values can overlap the other calls
Mtb FBA inh: Mtb fructose-bisphosphate aldolase inhibition; P9WQA3; purified M. tuberculosis FBA, fluorescence read-out; inhibition, % at 1 µM; 360,000 compounds, 2.3% hits; AID 588726; in the data active means inhibition above about 27%;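 further: 0% = vehicle and 100% = reference inhibitor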
* = called active by the depositor; u = inconclusive; x = no result shown; + = active, no number.

SMILES	RecA splice inh	Mtb bLac sens	GDH-TPI inh	Rv3671c protease	UGM FP inh	Mtb FBA inh
NC(=O)COC(=O)CC12CC3CC(CC(C3)C1)C2	x	-1	15	3	0	1
Cc1cccn2c(=O)c3cc(C(=O)NC(C)C)c(=N)n(Cc4ccncc4)c3nc12	-383	-13	2	3	-4	+
CCOC(=O)c1ccc(N2C(=O)c3n[nH]c(-c4ccco4)c3C2c2ccc([N+](=O)[O-])cc2)cc1 (centres undefined)	32*	x	14	-151	1	-1
CSc1nc(N2CCN(C)CC2)c2c(c1C#N)CC(C)(C)OC2	0	1	6	1	2	1
O=C(N/N=C/c1c[nH]c2ccccc12)c1cc(Br)ccc1O	-2	-4	31*	12	0	6
CC(=O)/C(=N\Nc1ccc(C)cc1)N1CCOCC1	-1	99	31*	6	0	-1
Clc1cccc(OCCCCN2CCCCC2)c1	1	-3	8	1	0	1
Oc1ccc(/C=N/NC(=S)N/N=C/c2ccc(O)cc2)cc1	-3	-2	75*	7	0	4
Cc1c(Cl)c(=O)oc2cc(OCC(=O)NCc3cccs3)ccc12	x	-9	14	-13	0	37*
O=C(Cc1ccc(F)cc1)NCCS(=O)(=O)N1CCN(c2ccccc2)CC1	-3	-1	7	-8	0	8
CCN1C(=O)CCN(C2CCCC2)c2nc(Nc3ccc(C(=O)NC4CCN(C)CC4)cc3OC)ncc21	x	x	26	x	x	14
COc1ccc(Cl)cc1-n1c(=S)sc2c(=O)[nH]c(SCC(=O)NCC3CCCO3)nc21 (centres undefined)	x	-5	38*	-8	1	0
COC(=O)c1ccc(/C=N/NC(=O)c2cccc(F)c2)cc1	0	80	25	2	-1	0
COc1cc(/C=C/c2sc3ccccc3[n+]2CCCS(=O)(=O)[O-])ccc1O	36*	1	8	-348	-2	-13
O=c1[nH]c(C(Cl)(Cl)Cl)nc2ccc3ccccc3c12	2	-8	4	-2	-1	1
N/C(=N\N=C\c1ccc2c(c1)OCO2)c1nonc1N	-1	-3	32*	-10	0	2
Cc1ccc(C(c2nnnn2C(C)(C)C)N(Cc2ccco2)Cc2cccs2)cc1 (centres undefined)	-2	-8	-11	12	-3	36*
O=c1c2ccccc2nc(N/N=C/c2ccc(O)cc2)n1O	-7	1	32*	6	1	5
O=C(NCCCN1CCOCC1)c1ccc2c(c1)N(Cc1ccccc1)CCS2	0	-3	0	-25	2	119*
COc1ccc(-c2cc(C#N)nc(Cl)n2)cc1	40*	3	22	6	-1	9
COC(=O)C(Cc1ccccc1)NC(=O)CCC(=O)NC(C)CCc1ccccc1 (centres undefined)	-5	1	-2	4	0	-2
Cc1ccc[n+](-c2[nH]c(=O)sc2/C=N/NC(=O)c2ccccc2[O-])c1	1	3	11	-5	-1	-3
OC(c1ccc(Cl)c(F)c1)c1ncc(-c2cccc3ccccc23)[nH]1 (centres undefined)	x	x	3	x	x	20
CC(=O)c1sc2nc(-c3cccs3)cc(C(F)(F)F)c2c1N	-4	12	18	6	-1	+
Fc1cccc(/C=N/Nc2nc3ccccc3[nH]2)c1	-1	33	x	10	-1	x
SMILES	RecA splice inh	Mtb bLac sens	GDH-TPI inh	Rv3671c protease	UGM FP inh	Mtb FBA inh
O=C(CSc1nc2ccccc2c(=O)n1CCCN1CCOCC1)c1c[nH]c2ccccc12	2	89	12	-7	-1	3
COc1ccc(-c2nnc(NC(=O)c3c(OC)cccc3OC)s2)cc1	3	2	27	3	1	1
Cc1nc(N)sc1C(=O)N/N=C/c1ccco1	-2	-7	38*	0	1	-1
CCn1nc(NS(=O)(=O)c2ccc([N+](=O)[O-])cc2)c2cc3cccc(C)c3nc21	0	-2	8	16	0	2
COc1cc(/C=N/NC(=O)c2ccc3c(c2)OCO3)ccc1O	-2	4	35*	x	0	1
O=C(/C=C/c1cccnc1)/C=C/c1cccnc1	x	x	33*	x	x	0
O=C(N/N=C/C(Cl)=C\c1ccccc1)c1cccs1	2	0	28	-18	1	1
Cc1ccc(Nc2ccc(N3CCN(c4ccc([N+](=O)[O-])cc4)CC3)nn2)cc1	0	6	1	5	-1	-4
CC1=CC(c2ccc(Cl)cc2)n2nc(NC(=O)CCC(=O)O)nc2N1 (centres undefined)	-65	1	4	9	1	115*
COC(=O)C1CSC(C(=O)OC)N1C(=O)Nc1ccc(Cl)cc1 (centres undefined)	1	-9	10	2	3	103*
Cc1cc(C(=O)CCl)c(C)n1CCc1ccccc1	40*	98	x	5	-1	x
CNCc1c(OCc2ccc(F)cc2)ccc2ccccc12	2	-5	-2	5	1	1
Cc1ccc(-c2nc(C#N)c(NCC3CCCO3)o2)cc1 (centres undefined)	-1	0	6	1	-1	180*
COc1cc(/C=N\NC(=O)c2ccc(Cn3nc([N+](=O)[O-])c(Cl)c3C)o2)ccc1O	-1	-1	40*	-1	2	5
CC(=O)Nc1c(-c2ccc(F)cc2)nc2ccccn12	1	1	4	-2	1	25
COc1ccc(-c2ccc(C(=O)NCc3ccccc3)c3occc23)c(C)c1	x	x	4	x	x	22
CCn1cc(C2C3=C(CC(C)(C)CC3=O)N(c3ccc(C)cc3)C3=C2C(=O)CC(C)(C)C3)c(C)n1	x	x	-1	x	x	1
O=c1oc2ccccc2cc1-c1nc2c(s1)CCCC2	-46	x	13	-7	1	139*
O=C(CNC(=O)c1cccc(F)c1)OCC(=O)N1CCN(C(=O)c2ccco2)CC1	-2	-8	-6	10	-1	3
CC1Oc2ccccc2C=C1/C=N/Nc1ccc(C(=O)O)cc1 (centres undefined)	-14	5	34*	16	5	3
O=[N+]([O-])c1ccc(-c2nc(Cl)c3c(n2)CCCC3)o1	x	x	32*	x	x	-2
CN(C)c1ccc(/C=C2\SC(=O)N(CCc3nnc(N)s3)C2=O)cc1	-3	19	32*	-14	-1	-22
CCOC(=O)c1cn(Cc2ccccc2)nc1-c1ccccc1	6	6	1	9	-2	0
Cc1ccc(C(=O)N/N=C/c2c[nH]c3ccccc23)o1	0	6	31*	-1	0	-3
Cc1ccc(S(=O)(=O)c2cc3c(=O)n4ccccc4nc3n(Cc3ccco3)c2=N)cc1C	-63	-1	x	0	-1	x
CC(=O)N(C(C)=O)c1c(N2CCCC2)c2ccccc2oc1=O	3	-4	16	6	1	-1
CSc1nc(-c2ccc(Cl)cc2)nc(N)c1C#N	1	-6	-3	2	-1	0
COC(=O)Cc1c(C)c2ccc(O)c(CNCc3ccc(OC)c(OC)c3)c2oc1=O	-187	-1	24	x	2	+
CC(C)C1C(C#N)=C(N)Oc2n[nH]c(-c3ccc4ccccc4c3)c21 (centres undefined)	3	4	10	-37	0	-4
O=C(NC1CCCCC1)N(CCO)Cc1cc2cc3c(cc2[nH]c1=O)OCCO3	-2	4	13	-3	-3	23

Source: PubChem
